Where “and” joins values, the source holds several entries; their conditions need not be identical. Identical values can stand only once. In all, about 130,000 compounds went through this assay and about 350 (0.27%) were called active. Rule as the data show it: active = z-score below about -2 (passing the limit was not always enough); inactive = the rest. Many of the other results were omitted from the sample, so actives are more common in it than they were. Where a structure was tested more than once in an assay, its records may differ in their call.

This experiment can be described thus: PubChem AID 504770. As to conditions: E. coli YBA685 rctB-dependent plasmid, OD600 growth, 3 h; stronger effect = lower value.
For the compound `CCOC(=O)c1ccc(-c2cc(=O)c3ccccc3o2)cc1`, the z-score is -0.3 (inactive). Next, `CO/N=C(/C(=O)N[C@@H]1C(=O)N2C(C(=O)O)=C(CSc3nc(=O)c(O)nn3C)CS[C@H]12)c1csc(N)n1`: -4.8 (active) and -2 (inactive); `Cc1nc(N)nc(CSc2ccc(Cl)cc2)n1`: 1.4 (inactive).

As for `CS(=O)(=O)N1CCN=C1SCc1cccnc1`, the z-score is -0.85 (inactive). Next, `CCOC(=O)c1sc(-c2ccccc2)nc1CSc1nccn1C`: 1.15 (inactive).

`O=C(CSC1=NC2(CCCC2)Nc2ccccc21)Nc1ccc2c(c1)OCCO2`: the z-score is 0 (inactive). As for `CCc1cccc(NS(=O)(=O)c2cc(Br)cc3c2N(C(=O)C2CC2)CC3)c1`, the z-score was -2.9 (active). Next, `CC(=O)Oc1ccc(OC(C)=O)c2c1C1C=CC2CC1`: 0.85 (inactive); `O/N=C/c1cccc(Cl)c1`: -0.05 (inactive). Regarding `COc1ccc(C2CC(=O)C3=C(C2)NC(=O)CC3c2ccc3c(c2)OCO3)cc1` (configuration not stated), the z-score is 0.05 (inactive). `O=C1CCCC2=C1C(c1ccccn1)Nc1ccc3ncccc3c12` (configuration not stated): the z-score is -0.55 (inactive). With `O=C(CSc1ccccn1)Nc1cc(C(F)(F)F)cc(C(F)(F)F)c1`, the z-score is -0.4 (inactive). In the case of `Cc1cccc(NC2=NC3CS(=O)(=O)CC3S2)c1` (configuration not stated), the z-score is -0.4 (inactive). Next, `CS(=O)(=O)Nc1ccccc1C(=O)OCC(=O)NC1CC1`: -0.75 (inactive); `CC(=O)Nc1ccc(C(=O)N(C)Cc2cccc(F)c2)cc1`: 1.3 (inactive); `CC1(C)CC(=O)c2c(SCCO)sc(C#N)c2C1`: -0.35 (inactive). As for `COc1ccc(-c2ocnc2C(=O)O)cc1`, the z-score was -0.1 (inactive).

For the compound `O=c1c(/C=N/O)coc2ccc(Cl)cc12`, the z-score was -3.05 (active).

Turning to `Nc1nc(/C(=C/CC(=O)O)C(=O)N[C@@H]2C(=O)N3C(C(=O)O)=CCS[C@H]23)cs1`, the z-score was -1.1 (inactive). Next, `Cc1c(Sc2nc3ccccc3s2)c(=O)[nH]c2cc3c(cc12)OCO3`: 1 (inactive). Next, `O=C(NCCN1CCOCC1)C1CCN(C(=O)c2cc3sccc3n2Cc2ccc(F)cc2)CC1`: -0.45 (inactive); `O=C(CCSc1nc(-c2ccco2)cc(C(F)(F)F)n1)N1CCCC1`: 0.85 (inactive); `COc1ccc(CNC(=O)COc2ncnc3ccccc23)cc1`: 0.2 (inactive).

As to `CCc1nc2ccccc2n1CCO`, the z-score is 0.6 (inactive). Next, `Cn1[nH]c2nc3[nH]n(C)c(=O)c3c(-c3ccccc3)c2c1=O`: 0.65 (inactive). As to `CC(=O)NCc1n[nH]c(=O)c2ccccc12`, the z-score was -0.4 (inactive). Next, `Cc1ccc(NNC(=O)C(C)(C)O)c(C)c1`: -0.15 (inactive).

For the origin of these results see PubChem BioAssay AID504770 (ICCB-Longwood Screening Facility, Harvard Medical School, 2011).
